Test results from PubChem BioAssay (NCATS).
Results filed as inconclusive are left out. The source made the active and inactive calls. Calls follow the shape of the dose curve; as a rule, active = well fitted inhibition curve with a large enough effect; inconclusive = small, poorly fitted or top-dose-only effect; inactive = no such curve, though single readings can be large or run the other way.

What follows are compounds tested against Retinaldehyde dehydrogenase 3 (Homo sapiens) (UniProt P47895) (assay: qHTS for Inhibitors of the Aldehyde Dehydrogenase Family (ALDH1A3) Primary screen (AID 2061315;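 also: plate controls were DMSO vehicle for no effect and reference inhibitor for full effect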)). Conditions: ALDH inhibition qHTS; series mostly up to 56 µM; activity change, negative = inhibition: at the top concentration.

Structure (SMILES)	activity change, negative = inhibition
CC1=C[C@H]2O[C@@H]3[C@H](O)[C@@H](O)[C@](C)([C@@]2(CO)C[C@@H]1O)[C@]31CO1	-3.46% (inactive)
C=C(CO)C(=O)O[C@H]1C/C(C)=C/CC/C(CO)=C/[C@H]2OC(=O)C(=C)[C@H]12	8.04% (inactive)
COCC(C(=O)OC1CC2CCC(C1)N2C)c1ccccc1 (stereo not given)	-1.29% (inactive)
CCCC[N+]1(C)[C@@H]2CC(OC(=O)[C@H](CO)c3ccccc3)C[C@H]1[C@@H]1O[C@@H]12 (stereo not given in full)	-4.82% (inactive)
Oc1ccc2c3c1O[C@H]1[C@H](N(CCCl)CCCl)CC[C@@]4(O)[C@@H](C2)N(CC2CC2)CC[C@]314	-18.8% [at 11.2 µM] (inactive)
CC12CCC3C(CCC4(O)CC(O)CCC34C=O)C1(O)CCC2C1=CC(=O)OC1 (stereo not given)	-14.6% (inactive)
C/C=C(\C)C(=O)OC1CC2C(CC=C3CC(OC4CC(OC)C(OC5CC(OC)C(OC6CC(OC)C(OC7CC(OC)C(O)C(C)O7)C(C)O6)C(C)O5)C(C)O4)CCC32C)C2(O)CCC(C(C)=O)C12C (stereo not given)	14.7% [at 16.9 µM] (inactive)
Fc1cc(F)c2c(c1)[C@H]1C=CC[C@H]1C(c1cccnc1)N2 (stereo not given in full)	5.63% (inactive)
C/C=C(\C)C(=O)OC1C(C)OC(OC2C(C)OC(OC3CCC4(C)C(=CCC5C4CCC4(C)C(C(C)OC6OC(COC7OC(CO)C(O)C(O)C7O)C(O)C(O)C6O)CCC54O)C3)CC2OC)C(O)C1OC (stereo not given)	-3.17% [at 16.9 µM] (inactive)
CCOC(=O)c1ncn2c1CN(C)C(=O)c1c(I)cccc1-2	-16.8% (inactive)
O=C1Nc2ccc3ncsc3c2/C1=C/c1cnc[nH]1	12.5% (inactive)
CC(C)C1(OO)C=C2C(=O)CC3C(C)(C(=O)O)CCCC3(C)C2CC1 (stereo not given)	12.5% (inactive)
CCCN(CCC)CCc1ccc(OC)c(OCCc2ccccc2)c1	-17% (inactive)
CCOC(=O)c1ccnc2cc(C(OCCN3CCCCC3)c3ccccc3Cl)sc12 (stereo not given)	-10.3% (inactive)
C[C@H]1CCC[C@H](O)CCC/C=C/c2cc(O)cc(O)c2C(=O)O1	14.8% (inactive)
CN1CCc2cc3c(cc2C1C1OC(=O)c2c1ccc1c2OCO1)OCO3 (stereo not given)	4.45% (inactive)
CN1C(=O)N(c2ccc(C#N)c(C(F)(F)F)c2)C(=O)[C@]1(CO)c1ccccc1	1.04% (inactive)
COc1ccc2c3c([nH]c2c1)C(C=C(C)C)N1C(=O)C2CCCN2C(=O)C1C3 (stereo not given)	-11.7% (inactive)
C[C@]12CC[C@H](O[C@@H]3O[C@H](CO)[C@@H](O)[C@H](O)[C@H]3O[C@@H]3O[C@H](CO)[C@@H](O)[C@H](O)[C@H]3O)CC1=CC[C@@H]1[C@@H]2CC[C@]2(C)[C@@H](C3=CC(=O)OC3)CC[C@]12O	12.1% [at 16.9 µM] (inactive)
CCC1CN2CCc3cc(OC)c(OC)cc3C2CC1CC1=NCCc2cc(O)c(OC)cc21 (stereo not given)	-15.1% [at 28 µM] (inactive)
C[C@]12CC[C@@H](O)C[C@H]1CC[C@@H]1[C@@H]2CC[C@]2(C)C(=O)CC[C@@H]12	4.29% (inactive)
CC(C)(C)[C@]1(O)C[C@@H]2OC(=O)C[C@@]23C(=O)O[C@@H]2OC(=O)[C@@H](O)[C@]213	-11.9% (inactive)
CC1CCCC(O)CC(=O)Cc2cc(O)cc(O)c2C(=O)O1 (stereo not given)	8.55% (inactive)
CC1=C[C@H]2O[C@@H]3C[C@H]4OC(=O)/C=C/C=C/C(=O)OCC/C(C)=C/C(=O)OC[C@@]2(CC1)[C@]4(C)[C@]31CO1	2.5% [at 28 µM] (inactive)
CC12CCC3C(C1)c1c(cc(O)c(C(=O)c4ccccc4)c1OC3(C)C)O2 (stereo not given)	4.91% (inactive)
